Test results reported in the supplement of paper PMC4466140.

How the values were obtained:
Assay in all cases: SPOT peptide array binding signal intensity (averaged, normalized) (arbitrary units (background-subtracted, floor 0; scale differs between SH3 domains)); higher = stronger binding of the SH3 domain to the peptide
[1] = target: AgAbp1
Procedure, shortened: (§1)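 GST-fused SH3 domains, from four yeast species, were produced in E. coli BL21(DE3) and captured on glutathione Sepharose. Membranes of cellulose carrying synthetic 15-mer peptides, in which cysteines had been replaced by serines, were exposed to each domain at 10 μg/ml overnight at 4°C in TBS-based blocking buffer. After anti-GST antibody, an HRP anti-mouse secondary and luminol, spots were imaged and quantified using Genespotter. Binding signal is normalized and background-subtracted spot intensity, averaged over replicates, in arbitrary units that differ between domains.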

[2] = target: AgBbc1
Procedure, shortened: as §1

[3] = target: AgBem1-D1
Procedure, shortened: as §1

[4] = target: AgBzz1-D1
Procedure, shortened: as §1

[5] = target: AgBzz1-D2
Procedure, shortened: as §1

[6] = target: AgCyk3
Procedure, shortened: as §1

[7] = target: AgFus1
Procedure, shortened: as §1

[8] = target: AgHof1
Procedure, shortened: as §1

[9] = target: AgHse1
Procedure, shortened: as §1

[10] = target: AgLsb1
Procedure, shortened: as §1

[11] = target: AgLsb4
Procedure, shortened: as §1

[12] = target: AgMyo5
Procedure, shortened: as §1

[13] = target: AgNbp2
Procedure, shortened: as §1

[14] = target: AgRvs167
Procedure, shortened: as §1

[15] = target: AgSho1
Procedure, shortened: as §1

[16] = target: AgSla1-D1-D2
Procedure, shortened: as §1

[17] = target: AgSla1-D3
Procedure, shortened: as §1

[18] = target: CaAbp1-D1
Procedure, shortened: as §1

[19] = target: CaAbp1-D2
Procedure, shortened: as §1

[20] = target: CaBbc1
Procedure, shortened: as §1

[21] = target: CaBem1-D1
Procedure, shortened: as §1

[22] = target: CaBzz1-D1
Procedure, shortened: as §1

[23] = target: CaBzz1-D2
Procedure, shortened: as §1

[24] = target: CaCyk3
Procedure, shortened: as §1

[25] = target: CaFus1
Procedure, shortened: as §1

[26] = target: CaHof1
Procedure, shortened: as §1

[27] = target: CaHse1
Procedure, shortened: as §1

[28] = target: CaLsb1
Procedure, shortened: as §1

[29] = target: CaLsb4
Procedure, shortened: as §1

[30] = target: CaMyo5
Procedure, shortened: as §1

[31] = target: CaNbp2
Procedure, shortened: as §1

[32] = target: CaRvs167
Procedure, shortened: as §1

[33] = target: CaRvs167-3
Procedure, shortened: as §1

[34] = target: CaSho1
Procedure, shortened: as §1

[35] = target: CaSla1-D1-D2
Procedure, shortened: as §1

[36] = target: CaSla1-D3
Procedure, shortened: as §1

[37] = target: ScAbp1
Procedure, shortened: as §1

[38] = target: ScBbc1
Procedure, shortened: as §1

[39] = target: ScBem1-D1
Procedure, shortened: as §1

[40] = target: ScBzz1-D1
Procedure, shortened: as §1

[41] = target: ScBzz1-D2
Procedure, shortened: as §1

[42] = target: ScCyk3
Procedure, shortened: as §1

[43] = target: ScFus1
Procedure, shortened: as §1

[44] = target: ScHof1
Procedure, shortened: as §1

[45] = target: ScHse1
Procedure, shortened: as §1

[46] = target: ScLsb1
Procedure, shortened: as §1

[47] = target: ScLsb2
Procedure, shortened: as §1

[48] = target: ScLsb3
Procedure, shortened: as §1

[49] = target: ScLsb4
Procedure, shortened: as §1

[50] = target: ScMyo3
Procedure, shortened: as §1

[51] = target: ScMyo5
Procedure, shortened: as §1

[52] = target: ScNbp2
Procedure, shortened: as §1

[53] = target: ScPex13
Procedure, shortened: as §1

[54] = target: ScRvs167
Procedure, shortened: as §1

[55] = target: ScSho1
Procedure, shortened: as §1

[56] = target: ScSla1-D1-D2
Procedure, shortened: as §1

[57] = target: ScSla1-D3
Procedure, shortened: as §1

[58] = target: SpAbp1-D1
Procedure, shortened: as §1

[59] = target: SpBbc1
Procedure, shortened: as §1

[60] = target: SpBzz1-D1
Procedure, shortened: as §1

[61] = target: SpBzz1-D2
Procedure, shortened: as §1

[62] = target: SpCyk3
Procedure, shortened: as §1

[63] = target: SpHof1
Procedure, shortened: as §1

[64] = target: SpHof1-2
Procedure, shortened: as §1

[65] = target: SpHof1-3
Procedure, shortened: as §1

[66] = target: SpHse1
Procedure, shortened: as §1

[67] = target: SpLsb1
Procedure, shortened: as §1

[68] = target: SpLsb4
Procedure, shortened: as §1

[69] = target: SpMyo1
Procedure, shortened: as §1

[70] = target: SpNbp2
Procedure, shortened: as §1

[71] = target: SpPex13
Procedure, shortened: as §1

[72] = target: SpRvs167
Procedure, shortened: as §1

[73] = target: SpSla1-D1-D2
Procedure, shortened: as §1

[74] = target: SpSla1-D3
Procedure, shortened: as §1

Q: Which results are given for GRLRPKRIAPWHLIQ?
A: SPOT peptide array binding signal intensity [1]: 84.5; SPOT peptide array binding signal intensity [2]: 22.8; SPOT peptide array binding signal intensity [3]: 21; SPOT peptide array binding signal intensity [4]: 22; SPOT peptide array binding signal intensity [5]: 15.5; SPOT peptide array binding signal intensity [6]: 4; SPOT peptide array binding signal intensity [7]: 106; SPOT peptide array binding signal intensity [8]: 15; SPOT peptide array binding signal intensity [9]: 542; SPOT peptide array binding signal intensity [10]: ≤ 0; SPOT peptide array binding signal intensity [11]: 36; SPOT peptide array binding signal intensity [12]: 0.5; SPOT peptide array binding signal intensity [13]: 590; SPOT peptide array binding signal intensity [14]: 3.83; SPOT peptide array binding signal intensity [15]: ≤ 0; SPOT peptide array binding signal intensity [16]: 44; SPOT peptide array binding signal intensity [17]: 2.5; SPOT peptide array binding signal intensity [18]: 1010; SPOT peptide array binding signal intensity [19]: 666; SPOT peptide array binding signal intensity [20]: 156; SPOT peptide array binding signal intensity [21]: 26; SPOT peptide array binding signal intensity [22]: 73; SPOT peptide array binding signal intensity [23]: 79.2; SPOT peptide array binding signal intensity [24]: 112; SPOT peptide array binding signal intensity [25]: 178; SPOT peptide array binding signal intensity [26]: 0.75; SPOT peptide array binding signal intensity [27]: 11.8; SPOT peptide array binding signal intensity [28]: ≤ 0; SPOT peptide array binding signal intensity [29]: 67; SPOT peptide array binding signal intensity [30]: 2.5; SPOT peptide array binding signal intensity [31]: 1940; SPOT peptide array binding signal intensity [32]: 9.17; SPOT peptide array binding signal intensity [33]: 49.2; SPOT peptide array binding signal intensity [34]: 174; SPOT peptide array binding signal intensity [35]: 143; SPOT peptide array binding signal intensity [36]: 1; SPOT peptide array binding signal intensity [37]: 13; SPOT peptide array binding signal intensity [38]: 24.5; SPOT peptide array binding signal intensity [39]: 8.5; SPOT peptide array binding signal intensity [40]: 0.5; SPOT peptide array binding signal intensity [41]: 3; SPOT peptide array binding signal intensity [42]: 242; SPOT peptide array binding signal intensity [43]: 106; SPOT peptide array binding signal intensity [44]: 0.25; SPOT peptide array binding signal intensity [45]: 1020; SPOT peptide array binding signal intensity [46]: 2.5; SPOT peptide array binding signal intensity [47]: 2; SPOT peptide array binding signal intensity [48]: 131; SPOT peptide array binding signal intensity [49]: 2; SPOT peptide array binding signal intensity [50]: 1; SPOT peptide array binding signal intensity [51]: 1.5; SPOT peptide array binding signal intensity [52]: 1940; SPOT peptide array binding signal intensity [53]: 10; SPOT peptide array binding signal intensity [54]: 27.7; SPOT peptide array binding signal intensity [55]: 195; SPOT peptide array binding signal intensity [56]: 134; SPOT peptide array binding signal intensity [57]: 5; SPOT peptide array binding signal intensity [58]: 226; SPOT peptide array binding signal intensity [59]: 1; SPOT peptide array binding signal intensity [60]: 228

Q: Which results are given for RVTRKRPREPKSTND?
A: SPOT peptide array binding signal intensity [1]: 86; SPOT peptide array binding signal intensity [2]: 146; SPOT peptide array binding signal intensity [3]: 322; SPOT peptide array binding signal intensity [4]: 18; SPOT peptide array binding signal intensity [5]: 31; SPOT peptide array binding signal intensity [6]: 3; SPOT peptide array binding signal intensity [7]: 300; SPOT peptide array binding signal intensity [8]: 64.5; SPOT peptide array binding signal intensity [9]: 606; SPOT peptide array binding signal intensity [10]: 3; SPOT peptide array binding signal intensity [11]: 72; SPOT peptide array binding signal intensity [12]: 2.5; SPOT peptide array binding signal intensity [13]: 123; SPOT peptide array binding signal intensity [14]: 0.667; SPOT peptide array binding signal intensity [15]: 31; SPOT peptide array binding signal intensity [16]: 178; SPOT peptide array binding signal intensity [17]: 7.25; SPOT peptide array binding signal intensity [18]: 887; SPOT peptide array binding signal intensity [19]: 550; SPOT peptide array binding signal intensity [20]: 346; SPOT peptide array binding signal intensity [21]: 40.5; SPOT peptide array binding signal intensity [22]: 134; SPOT peptide array binding signal intensity [23]: 174; SPOT peptide array binding signal intensity [24]: 169; SPOT peptide array binding signal intensity [25]: 734; SPOT peptide array binding signal intensity [26]: 1; SPOT peptide array binding signal intensity [27]: 35.2; SPOT peptide array binding signal intensity [28]: 1.5; SPOT peptide array binding signal intensity [29]: 193; SPOT peptide array binding signal intensity [30]: 2; SPOT peptide array binding signal intensity [31]: 266; SPOT peptide array binding signal intensity [32]: 4; SPOT peptide array binding signal intensity [33]: 79.2; SPOT peptide array binding signal intensity [34]: 327; SPOT peptide array binding signal intensity [35]: 146; SPOT peptide array binding signal intensity [36]: ≤ 0; SPOT peptide array binding signal intensity [37]: 50; SPOT peptide array binding signal intensity [38]: 88; SPOT peptide array binding signal intensity [39]: 76; SPOT peptide array binding signal intensity [40]: 12; SPOT peptide array binding signal intensity [41]: 10; SPOT peptide array binding signal intensity [42]: 204; SPOT peptide array binding signal intensity [43]: 312; SPOT peptide array binding signal intensity [44]: 2.5; SPOT peptide array binding signal intensity [45]: 1040; SPOT peptide array binding signal intensity [46]: 5.25; SPOT peptide array binding signal intensity [47]: 11; SPOT peptide array binding signal intensity [48]: 244; SPOT peptide array binding signal intensity [49]: 17; SPOT peptide array binding signal intensity [50]: 7; SPOT peptide array binding signal intensity [51]: 4.75; SPOT peptide array binding signal intensity [52]: 378; SPOT peptide array binding signal intensity [53]: 1.25; SPOT peptide array binding signal intensity [54]: 20.3; SPOT peptide array binding signal intensity [55]: 862; SPOT peptide array binding signal intensity [56]: 779; SPOT peptide array binding signal intensity [57]: 15.2; SPOT peptide array binding signal intensity [58]: 345; SPOT peptide array binding signal intensity [59]: 2.5; SPOT peptide array binding signal intensity [60]: 184; SPOT peptide array binding signal intensity [61]: ≤ 0; SPOT peptide array binding signal intensity [62]: 4.5; SPOT peptide array binding signal intensity [63]: 222; SPOT peptide array binding signal intensity [64]: 5.5; SPOT peptide array binding signal intensity [65]: 316; SPOT peptide array binding signal intensity [66]: 298; SPOT peptide array binding signal intensity [67]: 11.5; SPOT peptide array binding signal intensity [68]: 292; SPOT peptide array binding signal intensity [69]: 3; SPOT peptide array binding signal intensity [70]: 1040; SPOT peptide array binding signal intensity [71]: 13; SPOT peptide array binding signal intensity [72]: 7.33; SPOT peptide array binding signal intensity [73]: 1; SPOT peptide array binding signal intensity [74]: 5
